According to ChEMBL document CHEMBL1961873, “Compounds: GSK PKIS; Assays: Nanosyn kinase panel” (2012):

Columns and labels:
[1] = biological target: T1, Serine/threonine-protein kinase Nek9 (Homo sapiens) (UniProt Q8TD19); details: at 1 µM;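 also: each value is a mean percent inhibition of NEK9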
T1 sequence (whole entry): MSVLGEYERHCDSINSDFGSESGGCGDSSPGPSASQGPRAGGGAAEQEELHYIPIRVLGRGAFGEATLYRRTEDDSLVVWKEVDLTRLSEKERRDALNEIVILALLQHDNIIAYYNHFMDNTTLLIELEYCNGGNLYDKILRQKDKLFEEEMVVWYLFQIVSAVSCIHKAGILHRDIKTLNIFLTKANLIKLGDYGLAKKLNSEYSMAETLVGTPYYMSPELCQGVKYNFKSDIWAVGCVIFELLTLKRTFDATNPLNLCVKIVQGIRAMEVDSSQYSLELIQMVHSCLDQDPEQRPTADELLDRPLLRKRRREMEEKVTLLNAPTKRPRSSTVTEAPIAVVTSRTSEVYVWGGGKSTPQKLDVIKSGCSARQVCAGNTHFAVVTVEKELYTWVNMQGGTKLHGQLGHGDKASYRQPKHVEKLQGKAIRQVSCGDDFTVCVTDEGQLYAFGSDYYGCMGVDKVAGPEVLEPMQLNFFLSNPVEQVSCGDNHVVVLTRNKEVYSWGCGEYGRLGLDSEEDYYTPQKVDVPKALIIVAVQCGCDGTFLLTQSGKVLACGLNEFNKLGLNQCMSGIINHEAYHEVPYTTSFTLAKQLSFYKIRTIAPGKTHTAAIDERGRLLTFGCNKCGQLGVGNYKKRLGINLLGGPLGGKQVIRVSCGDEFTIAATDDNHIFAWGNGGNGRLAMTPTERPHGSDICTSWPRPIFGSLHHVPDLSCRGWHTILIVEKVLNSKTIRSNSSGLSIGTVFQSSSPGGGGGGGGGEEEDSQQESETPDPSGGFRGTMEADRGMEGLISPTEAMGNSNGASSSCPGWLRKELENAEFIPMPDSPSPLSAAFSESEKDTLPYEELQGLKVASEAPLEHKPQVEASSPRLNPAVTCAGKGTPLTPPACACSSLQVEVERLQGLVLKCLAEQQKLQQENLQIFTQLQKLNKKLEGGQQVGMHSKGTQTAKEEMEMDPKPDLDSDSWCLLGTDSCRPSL

[2] = biological target: Serine/threonine-protein kinase PLK1 (Homo sapiens) (UniProt P53350); details: at 0.1 µM
[3] = biological target: Serine/threonine-protein kinase PLK1 (Homo sapiens) (UniProt P53350); details: at 1 µM
[4] = biological target: T2, Dual specificity protein kinase TTK (Homo sapiens) (UniProt P33981); details: at 0.1 µM
T2 sequence (whole entry): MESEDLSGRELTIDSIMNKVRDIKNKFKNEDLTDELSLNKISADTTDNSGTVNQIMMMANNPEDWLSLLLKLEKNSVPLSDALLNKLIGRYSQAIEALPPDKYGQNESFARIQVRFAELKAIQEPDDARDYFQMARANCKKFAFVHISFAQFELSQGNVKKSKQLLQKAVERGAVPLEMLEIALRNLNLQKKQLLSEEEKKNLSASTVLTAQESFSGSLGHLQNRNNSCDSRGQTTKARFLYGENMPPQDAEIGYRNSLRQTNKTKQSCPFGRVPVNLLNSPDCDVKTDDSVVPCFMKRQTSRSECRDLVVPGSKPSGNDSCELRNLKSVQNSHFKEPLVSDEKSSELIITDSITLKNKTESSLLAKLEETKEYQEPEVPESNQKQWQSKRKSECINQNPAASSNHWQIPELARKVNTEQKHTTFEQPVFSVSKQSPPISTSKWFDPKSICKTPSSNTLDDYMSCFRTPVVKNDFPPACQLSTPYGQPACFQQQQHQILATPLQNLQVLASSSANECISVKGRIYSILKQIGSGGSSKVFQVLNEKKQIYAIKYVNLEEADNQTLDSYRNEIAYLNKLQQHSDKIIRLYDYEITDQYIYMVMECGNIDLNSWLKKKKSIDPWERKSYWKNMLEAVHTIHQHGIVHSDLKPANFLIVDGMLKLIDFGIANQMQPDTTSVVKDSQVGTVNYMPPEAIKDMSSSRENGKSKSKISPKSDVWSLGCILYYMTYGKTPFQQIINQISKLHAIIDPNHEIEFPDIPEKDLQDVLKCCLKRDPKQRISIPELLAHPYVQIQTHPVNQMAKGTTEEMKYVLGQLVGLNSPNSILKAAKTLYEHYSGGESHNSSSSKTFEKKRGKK

[5] = test system: T3, Receptor-type tyrosine-protein kinase FLT3 (Homo sapiens), P36888 [D835Y]; details: at 1 µM
T3 sequence (whole entry): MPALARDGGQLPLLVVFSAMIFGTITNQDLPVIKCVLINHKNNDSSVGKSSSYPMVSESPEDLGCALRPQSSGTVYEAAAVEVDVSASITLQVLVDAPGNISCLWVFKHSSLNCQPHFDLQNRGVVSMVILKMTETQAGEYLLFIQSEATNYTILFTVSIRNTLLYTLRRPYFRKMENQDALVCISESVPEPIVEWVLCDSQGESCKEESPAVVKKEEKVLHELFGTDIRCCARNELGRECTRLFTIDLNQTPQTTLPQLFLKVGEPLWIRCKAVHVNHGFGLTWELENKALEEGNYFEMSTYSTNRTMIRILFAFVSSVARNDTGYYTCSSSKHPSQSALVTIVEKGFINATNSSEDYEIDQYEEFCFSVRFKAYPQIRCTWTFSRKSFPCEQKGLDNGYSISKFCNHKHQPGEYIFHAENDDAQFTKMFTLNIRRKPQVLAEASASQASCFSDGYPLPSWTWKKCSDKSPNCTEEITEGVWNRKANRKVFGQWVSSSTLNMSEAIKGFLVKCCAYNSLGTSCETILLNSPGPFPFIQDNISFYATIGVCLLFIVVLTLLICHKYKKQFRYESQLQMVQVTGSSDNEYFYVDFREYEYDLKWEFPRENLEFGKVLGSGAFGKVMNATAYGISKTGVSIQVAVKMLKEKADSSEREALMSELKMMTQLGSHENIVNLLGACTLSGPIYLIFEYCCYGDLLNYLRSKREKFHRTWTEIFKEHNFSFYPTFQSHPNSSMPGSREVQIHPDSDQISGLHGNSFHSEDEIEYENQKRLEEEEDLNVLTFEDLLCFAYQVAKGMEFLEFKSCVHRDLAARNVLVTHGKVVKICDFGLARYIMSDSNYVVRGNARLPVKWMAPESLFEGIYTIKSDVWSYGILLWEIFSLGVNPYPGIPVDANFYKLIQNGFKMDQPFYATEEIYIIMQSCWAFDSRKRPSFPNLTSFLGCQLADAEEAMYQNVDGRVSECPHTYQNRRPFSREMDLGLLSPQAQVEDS

[6] = biological target: Vascular endothelial growth factor receptor 3 (Homo sapiens) (UniProt P35916); details: at 0.1 µM
[7] = biological target: Vascular endothelial growth factor receptor 3 (Homo sapiens) (UniProt P35916); details: at 1 µM
[8] = biological target: Macrophage colony-stimulating factor 1 receptor (Homo sapiens) (UniProt P07333); details: at 0.1 µM
[9] = biological target: Macrophage colony-stimulating factor 1 receptor (Homo sapiens) (UniProt P07333); details: at 1 µM
[10] = biological target: Tyrosine-protein kinase Fyn (Homo sapiens) (UniProt P06241); details: at 0.1 µM
[11] = biological target: Tyrosine-protein kinase Fyn (Homo sapiens) (UniProt P06241); details: at 1 µM
[12] = biological target: Tyrosine-protein kinase HCK (Homo sapiens) (UniProt P08631); details: at 0.1 µM
[13] = biological target: Tyrosine-protein kinase HCK (Homo sapiens) (UniProt P08631); details: at 1 µM
[14] = biological target: Insulin-like growth factor 1 receptor (Homo sapiens) (UniProt P08069); details: at 0.1 µM
[15] = biological target: Insulin-like growth factor 1 receptor (Homo sapiens) (UniProt P08069); details: at 1 µM
[16] = biological target: Insulin receptor (Homo sapiens) (UniProt P06213); details: at 0.1 µM
[17] = biological target: Insulin receptor (Homo sapiens) (UniProt P06213); details: at 1 µM
[18] = biological target: Insulin receptor-related protein (Homo sapiens) (UniProt P14616); details: at 0.1 µM
[19] = biological target: Insulin receptor-related protein (Homo sapiens) (UniProt P14616); details: at 1 µM
[20] = biological target: T4, Tyrosine-protein kinase ITK/TSK (Homo sapiens) (UniProt Q08881); details: at 0.1 µM;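 also: mean percent inhibition of ITK from the GSK PKIS screen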
T4 sequence (whole entry): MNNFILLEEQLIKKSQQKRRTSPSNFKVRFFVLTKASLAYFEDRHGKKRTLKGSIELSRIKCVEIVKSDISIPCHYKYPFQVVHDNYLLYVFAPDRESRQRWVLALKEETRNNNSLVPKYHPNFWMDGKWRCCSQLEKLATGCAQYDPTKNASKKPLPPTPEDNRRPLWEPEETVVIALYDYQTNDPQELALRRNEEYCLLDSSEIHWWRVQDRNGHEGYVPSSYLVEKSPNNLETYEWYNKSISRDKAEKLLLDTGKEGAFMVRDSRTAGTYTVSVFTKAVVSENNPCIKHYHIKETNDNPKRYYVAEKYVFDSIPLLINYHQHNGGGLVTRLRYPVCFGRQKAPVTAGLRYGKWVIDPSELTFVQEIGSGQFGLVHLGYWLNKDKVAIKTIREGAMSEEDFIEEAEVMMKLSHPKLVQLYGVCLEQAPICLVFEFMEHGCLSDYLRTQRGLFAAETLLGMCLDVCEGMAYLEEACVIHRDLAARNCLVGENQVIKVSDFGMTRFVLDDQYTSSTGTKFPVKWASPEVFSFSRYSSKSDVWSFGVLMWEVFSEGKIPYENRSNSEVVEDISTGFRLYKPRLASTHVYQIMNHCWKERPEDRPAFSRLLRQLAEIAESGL

Sequence of Vascular endothelial growth factor receptor 3 (Homo sapiens) (P35916 whole entry): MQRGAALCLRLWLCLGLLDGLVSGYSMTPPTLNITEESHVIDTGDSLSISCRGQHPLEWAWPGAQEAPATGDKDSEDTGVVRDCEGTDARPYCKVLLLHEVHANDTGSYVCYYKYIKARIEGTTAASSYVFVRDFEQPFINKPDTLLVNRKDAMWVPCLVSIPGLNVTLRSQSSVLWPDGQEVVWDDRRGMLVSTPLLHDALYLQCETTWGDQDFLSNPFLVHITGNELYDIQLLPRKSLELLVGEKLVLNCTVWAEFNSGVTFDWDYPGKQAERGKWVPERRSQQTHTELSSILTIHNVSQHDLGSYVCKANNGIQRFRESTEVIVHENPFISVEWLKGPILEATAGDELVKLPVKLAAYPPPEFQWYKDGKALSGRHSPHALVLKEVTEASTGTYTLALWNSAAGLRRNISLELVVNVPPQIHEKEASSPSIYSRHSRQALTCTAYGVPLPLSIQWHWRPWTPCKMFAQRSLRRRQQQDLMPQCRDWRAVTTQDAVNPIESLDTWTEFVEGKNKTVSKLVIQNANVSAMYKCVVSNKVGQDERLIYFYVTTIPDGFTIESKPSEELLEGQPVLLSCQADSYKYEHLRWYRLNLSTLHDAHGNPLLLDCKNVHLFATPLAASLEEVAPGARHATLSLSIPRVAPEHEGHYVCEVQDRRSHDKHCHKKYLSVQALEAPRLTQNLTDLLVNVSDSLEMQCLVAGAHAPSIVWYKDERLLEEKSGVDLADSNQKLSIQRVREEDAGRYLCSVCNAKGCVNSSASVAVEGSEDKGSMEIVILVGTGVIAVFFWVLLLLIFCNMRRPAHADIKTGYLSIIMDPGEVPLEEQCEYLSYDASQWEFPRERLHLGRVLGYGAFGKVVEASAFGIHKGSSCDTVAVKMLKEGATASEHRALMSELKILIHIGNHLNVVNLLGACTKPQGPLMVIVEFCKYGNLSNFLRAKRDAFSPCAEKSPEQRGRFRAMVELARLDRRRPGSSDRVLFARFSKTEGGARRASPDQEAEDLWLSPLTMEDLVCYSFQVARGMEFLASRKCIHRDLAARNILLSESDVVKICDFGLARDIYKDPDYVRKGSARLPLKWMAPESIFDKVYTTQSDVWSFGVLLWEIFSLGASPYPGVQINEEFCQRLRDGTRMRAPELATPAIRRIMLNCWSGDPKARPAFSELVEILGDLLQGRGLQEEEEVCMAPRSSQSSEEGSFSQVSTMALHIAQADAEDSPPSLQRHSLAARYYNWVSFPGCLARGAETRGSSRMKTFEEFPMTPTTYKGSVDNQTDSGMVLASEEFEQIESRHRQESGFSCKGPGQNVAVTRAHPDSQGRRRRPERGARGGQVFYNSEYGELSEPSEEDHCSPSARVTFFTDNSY
Sequence of Macrophage colony-stimulating factor 1 receptor (Homo sapiens) (P07333 whole entry): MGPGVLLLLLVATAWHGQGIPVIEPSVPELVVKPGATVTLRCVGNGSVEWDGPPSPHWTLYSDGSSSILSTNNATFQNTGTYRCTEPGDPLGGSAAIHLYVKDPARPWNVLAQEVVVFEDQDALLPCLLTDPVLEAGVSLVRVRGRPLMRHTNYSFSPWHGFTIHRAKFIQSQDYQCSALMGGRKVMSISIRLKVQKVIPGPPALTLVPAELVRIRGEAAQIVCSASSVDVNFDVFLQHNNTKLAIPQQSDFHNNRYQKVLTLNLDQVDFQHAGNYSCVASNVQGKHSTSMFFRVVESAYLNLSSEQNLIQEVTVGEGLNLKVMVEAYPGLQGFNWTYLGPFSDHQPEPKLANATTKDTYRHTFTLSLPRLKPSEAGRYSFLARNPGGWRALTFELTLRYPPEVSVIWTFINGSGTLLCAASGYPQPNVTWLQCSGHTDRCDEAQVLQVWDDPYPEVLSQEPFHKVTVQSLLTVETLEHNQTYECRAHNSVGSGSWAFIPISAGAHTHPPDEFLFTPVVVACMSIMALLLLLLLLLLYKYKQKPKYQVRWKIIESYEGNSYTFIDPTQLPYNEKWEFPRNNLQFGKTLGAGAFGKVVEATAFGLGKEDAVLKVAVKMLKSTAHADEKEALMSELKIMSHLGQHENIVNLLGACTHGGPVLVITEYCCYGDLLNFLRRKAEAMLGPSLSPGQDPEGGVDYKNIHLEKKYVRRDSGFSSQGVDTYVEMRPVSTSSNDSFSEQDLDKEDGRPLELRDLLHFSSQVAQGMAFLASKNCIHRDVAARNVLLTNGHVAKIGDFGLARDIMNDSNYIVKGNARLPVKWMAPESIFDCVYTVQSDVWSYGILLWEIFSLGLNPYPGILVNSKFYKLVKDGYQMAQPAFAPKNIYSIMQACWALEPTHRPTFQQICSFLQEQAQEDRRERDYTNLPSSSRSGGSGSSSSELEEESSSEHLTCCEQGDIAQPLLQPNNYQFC
Sequence of Insulin-like growth factor 1 receptor (Homo sapiens) (P08069 31-736 limits assumed): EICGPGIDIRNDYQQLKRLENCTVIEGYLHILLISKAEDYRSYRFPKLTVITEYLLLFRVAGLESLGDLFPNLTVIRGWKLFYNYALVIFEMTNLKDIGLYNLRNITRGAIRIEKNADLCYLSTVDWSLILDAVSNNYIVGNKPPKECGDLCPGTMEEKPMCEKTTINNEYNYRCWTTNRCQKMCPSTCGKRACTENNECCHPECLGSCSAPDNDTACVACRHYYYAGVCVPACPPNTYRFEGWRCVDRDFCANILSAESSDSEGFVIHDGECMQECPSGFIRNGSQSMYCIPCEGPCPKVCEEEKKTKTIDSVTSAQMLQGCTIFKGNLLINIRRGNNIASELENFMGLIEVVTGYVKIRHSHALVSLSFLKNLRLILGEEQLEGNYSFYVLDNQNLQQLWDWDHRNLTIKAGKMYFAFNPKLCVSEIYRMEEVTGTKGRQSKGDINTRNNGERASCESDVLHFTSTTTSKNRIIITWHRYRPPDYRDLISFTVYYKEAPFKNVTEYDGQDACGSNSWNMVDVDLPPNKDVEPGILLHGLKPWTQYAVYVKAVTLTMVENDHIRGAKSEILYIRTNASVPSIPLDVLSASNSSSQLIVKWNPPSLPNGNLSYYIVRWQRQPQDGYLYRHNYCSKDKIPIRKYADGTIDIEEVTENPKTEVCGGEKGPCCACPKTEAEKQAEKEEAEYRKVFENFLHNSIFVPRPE
Sequence of Insulin-like growth factor 1 receptor (Homo sapiens) (P08069 741-1367 limits assumed): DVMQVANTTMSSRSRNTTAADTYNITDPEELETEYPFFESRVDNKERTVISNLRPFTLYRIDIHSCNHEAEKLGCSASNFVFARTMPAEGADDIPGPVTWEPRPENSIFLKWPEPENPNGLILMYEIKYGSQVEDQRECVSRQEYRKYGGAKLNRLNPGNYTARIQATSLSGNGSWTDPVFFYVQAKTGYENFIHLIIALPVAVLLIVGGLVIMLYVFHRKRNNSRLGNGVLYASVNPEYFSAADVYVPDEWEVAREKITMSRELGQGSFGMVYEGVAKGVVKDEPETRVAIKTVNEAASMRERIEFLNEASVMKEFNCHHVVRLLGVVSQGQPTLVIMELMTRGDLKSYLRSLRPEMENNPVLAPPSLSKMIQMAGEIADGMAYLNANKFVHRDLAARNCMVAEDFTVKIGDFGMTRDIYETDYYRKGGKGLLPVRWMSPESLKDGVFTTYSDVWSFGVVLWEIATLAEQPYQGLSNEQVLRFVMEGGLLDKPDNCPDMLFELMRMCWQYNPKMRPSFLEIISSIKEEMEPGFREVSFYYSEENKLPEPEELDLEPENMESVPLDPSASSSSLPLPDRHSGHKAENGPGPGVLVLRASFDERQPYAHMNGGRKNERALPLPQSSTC
Sequence of Tyrosine-protein kinase HCK (Homo sapiens) (P08631 2-526 limits assumed): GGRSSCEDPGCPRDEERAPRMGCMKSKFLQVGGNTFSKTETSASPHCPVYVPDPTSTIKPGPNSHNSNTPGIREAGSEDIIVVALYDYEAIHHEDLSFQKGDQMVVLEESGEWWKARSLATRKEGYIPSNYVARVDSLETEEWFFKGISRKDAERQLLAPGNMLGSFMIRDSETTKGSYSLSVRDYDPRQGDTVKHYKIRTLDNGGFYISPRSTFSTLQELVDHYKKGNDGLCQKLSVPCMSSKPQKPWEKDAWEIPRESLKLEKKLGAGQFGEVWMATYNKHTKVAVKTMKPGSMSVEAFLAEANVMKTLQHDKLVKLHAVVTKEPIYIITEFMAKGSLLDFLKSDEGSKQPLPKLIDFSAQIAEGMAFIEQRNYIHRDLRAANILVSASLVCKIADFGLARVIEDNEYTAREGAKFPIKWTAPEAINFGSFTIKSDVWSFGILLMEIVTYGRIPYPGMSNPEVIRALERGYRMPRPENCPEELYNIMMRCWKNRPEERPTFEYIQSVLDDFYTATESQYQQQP
Sequence of Tyrosine-protein kinase Fyn (Homo sapiens) (P06241 2-537 limits assumed): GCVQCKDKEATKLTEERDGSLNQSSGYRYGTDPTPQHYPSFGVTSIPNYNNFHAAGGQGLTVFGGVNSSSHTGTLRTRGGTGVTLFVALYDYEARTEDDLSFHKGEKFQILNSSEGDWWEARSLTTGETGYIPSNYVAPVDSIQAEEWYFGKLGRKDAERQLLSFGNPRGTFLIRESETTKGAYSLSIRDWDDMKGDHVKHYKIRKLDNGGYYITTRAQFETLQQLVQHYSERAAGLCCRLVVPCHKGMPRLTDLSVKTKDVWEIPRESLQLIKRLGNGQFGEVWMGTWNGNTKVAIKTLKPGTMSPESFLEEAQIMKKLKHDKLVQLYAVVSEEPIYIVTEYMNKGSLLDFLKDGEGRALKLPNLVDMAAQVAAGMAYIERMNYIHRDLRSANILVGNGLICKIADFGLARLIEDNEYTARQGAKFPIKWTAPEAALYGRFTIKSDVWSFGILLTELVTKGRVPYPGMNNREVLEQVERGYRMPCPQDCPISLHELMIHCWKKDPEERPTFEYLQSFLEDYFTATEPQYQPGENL

| SMILES | inhibition [1] [%] | inhibition [2] [%] | inhibition [3] [%] | inhibition [4] [%] | inhibition [5] [%] | inhibition [6] [%] | inhibition [7] [%] | inhibition [8] [%] | inhibition [9] [%] | inhibition [10] [%] | inhibition [11] [%] | inhibition [12] [%] | inhibition [13] [%] | inhibition [14] [%] | inhibition [15] [%] | inhibition [16] [%] | inhibition [17] [%] | inhibition [18] [%] | inhibition [19] [%] | inhibition [20] [%] |
| --- | --- | --- | --- | --- | --- | --- | --- | --- | --- | --- | --- | --- | --- | --- | --- | --- | --- | --- | --- | --- |
| COc1cccc(Nc2nccc(-c3cnn4ncccc34)n2)c1 | 26.1 | 3.48 | 21.3 | 4.85 | 52.3 | -0.16 | 30.2 | 50.4 | 90.9 | 1.46 | 16.2 | 7.25 | 17.4 | 14.5 | 52.4 | 10.9 | 54.2 | 3.8 | 15.4 | 1.26 |
| Cc1cc(O)cc(C)c1/C=C/c1cncc(C(=O)OC(C)(C)C)c1 | 2.6 | 0.53 | 2.82 | 6.3 | 2.14 | 1.44 | 1.34 | 7.66 | 38.6 | 8.16 | 39.1 | 11.3 | 51.5 | 4.61 | 2.33 | 3.02 | 4.74 | 2.54 | 1.64 | 1.16 |
| CN(C)CCNC(=O)Nc1ccc(N(C)c2ccnc(Nc3ccc(CS(C)(=O)=O)cc3)n2)cc1 | 4.76 | 3.28 | 3.61 | 6.19 | 5.12 | 2.39 | 4.9 | 14.8 | 67.3 | 1.66 | 3.44 | 6.05 | 12.3 | 5.44 | 8.75 | 3.47 | 5.6 | 2.48 | 3.81 | 1.62 |
| CCS(=O)(=O)c1ccc(OC)c(Nc2ncc(-c3cccc(C(C)=O)c3)o2)c1 | 3.45 | 2.42 | 2.98 | 5.81 | 87.2 | 10.7 | 47.3 | 10.2 | 34.7 | 26.4 | 71.4 | 11 | 71.2 | 1.64 | 3.11 | 2.36 | 2.68 | 2.22 | 3.18 | 0.98 |
| COc1ccc2ncn(-c3cc(O[C@H](C)c4ccccc4C(F)(F)F)c(C(N)=O)s3)c2c1 | 83.6 | 97 | 99.2 | 0.16 | 2.3 | 1.9 | 15 | -0.05 | 5.84 | 0.53 | 5 | 0.81 | 2.14 | -0.28 | -0.09 | 0.11 | 1.34 | -2.16 | -0.27 | 0.33 |
| O=C1Nc2ccccc2/C1=C1\CCc2cc(O)ccc21 | 8.07 | 4.12 | 4.17 | 12.1 | 70.6 | 7.22 | 24.6 | 17.3 | 59.6 | 5.55 | 7.65 | 6.34 | 14.6 | 4.61 | 12.5 | 7.96 | 23 | 3.81 | 2.83 | 3.68 |
